# Data: PubChem BioAssay (NCI)
# About 83,000 compounds went through this panel and 20% of them were active in at least one assay; those are over-represented in the sample as a whole.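 Interpretation: 100, growth as untreated; towards 0, rising growth inhibition; 0, no net growth; 0 to -100, cell death. Compounds scoring below 10 were considered active.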 Calls of active or inactive are those of the source.
# Tested on: HL-60(TB) leukemia
# Test: NCI-60 one-dose screen, 48 h (100 = growth as untreated, 0 = no growth, -100 = all killed)
# Conditions: 10 µM unless noted
row,Compound,growth
1,O=C(c1ccc(O)cc1)C1[C@H](c2ccc(Cl)cc2)[C@@H](c2ccccc2)NC12C(=O)Nc1ccc(Cl)cc12 (some centres not stated),38.5% (inactive)
2,O=C(/C=C/Nc1ccc(S(=O)(=O)Nc2ncccn2)cc1)c1ccc(N=Cc2c(O)[nH]c3ccccc23)cc1,99.6% (inactive)
3,Cc1ccccc1NC1CC(=O)N(c2ccc(Cl)cc2Cl)C1=O (configuration not stated),102% (inactive)
4,COC(=O)[C@@]1(C)CC[C@]2(C)CC[C@]3(C)C(=CC(=O)[C@@H]4[C@@]5(C)Cc6c(n(CC#CCN7CCN(C)CC7)c7ccccc67)C(C)(C)[C@@H]5CC[C@]43C)[C@@H]2C1,3.4% (active)
5,C=C=COc1cccc(/C(N)=N/C(N)=N/c2nc3ccccc3s2)c1,97.8% (inactive)
6,CCN1CCN(/C(=N\c2sc(-c3ccccc3)nc2-c2ccccc2)c2ccccc2)CC1,50.9% (inactive)
7,CC1=C(C)C(=O)C(Nc2cccc(C(F)(F)F)c2)=C(Br)C1=O,54.7% (inactive)
8,Cc1nn(-c2ccccc2)c2ncnc(N/N=C/c3ccccc3)c12,91.5% (inactive)
9,COc1ccc(C(=NNS(=O)(=O)c2ccc(C)cc2)c2ccccc2)cc1OC,96.9% (inactive)
10,Cc1ccc2ccc3ccc(C)nc3c2n1.Cc1ccc2ccc3ccc(C)nc3c2n1.Oc1c(Cl)cc(Cl)c2ccc(CN3CCCCC3)nc12.[Ru],-52.1% (active)
11,CCCCOc1ccc(S(=O)(=O)N2CCN(c3nc(C)cc(N4CCOCC4)n3)CC2)cc1,20.3% (inactive)
12,Clc1ccc2c(N/N=C/c3c[nH]c4ccccc34)ccnc2c1,-34.7% (active)
